Test systems include DU-145 prostate; K-562 leukemia; MALME-3M melanoma; MDA-MB-231 breast; RXF 393 renal; SF-268 CNS; SF-295 CNS; SF-539 CNS; UACC-257 melanoma; M14 melanoma; HCT-15 colon; HT29 colon; SNB-75 CNS; U251 CNS; PC-3 prostate; SK-MEL-5 melanoma; UACC-62 melanoma; LOX IMVI melanoma; SK-MEL-28 melanoma.
Common to all, as to experiment: NCI-60 one-dose screen, 48 h (100 = growth as untreated, 0 = no growth, -100 = all killed)
Settings in all cases: 10 µM unless noted

About 83,000 compounds went through this panel and 20% of them were active in at least one assay; those are over-represented in the sample as a whole.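 Cells were grown in 96-well plates and exposed to the test compound at a single concentration for 48 hours; results are reported as percent growth, with values below 10 considered active.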 Values without a mark were called inactive. Activity calls are given as the source filed them.

Regarding `NS(=O)(=O)N(c1cc(C(F)(F)F)cc(C(F)(F)F)c1)C1CCN(Cc2ccc(F)cc2)CC1`, the growth in the assay with DU-145 prostate was 99%; in the assay on K-562 leukemia it was 26.1%; with MALME-3M melanoma, 29%; with MDA-MB-231 breast, 67.7%; in the assay with RXF 393 renal, 41.7%; in the assay on SF-268 CNS, 79.9%. Moreover, the growth is 81.6% with SF-295 CNS; 83.1% with SF-539 CNS; 62.1% with UACC-257 melanoma; 46.6% with M14 melanoma; 24.4% in the assay on HCT-15 colon; 8.44% (active) in the assay on HT29 colon. Moreover, the growth in the assay with SNB-75 CNS was 55.3%; in the assay with U251 CNS it was 59.8%; with PC-3 prostate it was 34.2%; with SK-MEL-5 melanoma it was 32.2%; with UACC-62 melanoma, 57.1%; in the assay on LOX IMVI melanoma, 68.9%. For the same compound, the growth with SK-MEL-28 melanoma is 82.1%.
As to `COC1/C=C\OC2(C)Oc3c(C)c(O)c4c(O)c(c(CN(C)CCO)c(O)c4c3C2=O)NC(=O)/C(C)=C\C=C/C(C)C(O)C(C)C(O)C(C)C(OC(C)=O)C1C` (configuration not stated), the growth in the assay with DU-145 prostate was 116%; in the assay with K-562 leukemia, 92.3%; in the assay on MALME-3M melanoma it was 84.2%; in the assay with MDA-MB-231 breast, 108%; with RXF 393 renal it was 98.5%; in the assay on SF-268 CNS it was 97.3%. The growth was 113% in the assay with SF-295 CNS; 91.1% in the assay on SF-539 CNS; 105% in the assay with UACC-257 melanoma; 105% with M14 melanoma; 104% in the assay on HCT-15 colon; 140% in the assay with HT29 colon. Moreover, the growth was 83.2% in the assay on SNB-75 CNS; 109% in the assay with U251 CNS; 97.2% with PC-3 prostate; 108% in the assay on SK-MEL-5 melanoma; 97.6% in the assay on UACC-62 melanoma; 94.9% in the assay on LOX IMVI melanoma. In the assay with SK-MEL-28 melanoma, the growth is 124%.
Regarding `CSc1ncnc2c1ncn2C1CCCO1` (configuration not stated), the growth was 127% in the assay with DU-145 prostate; 91.2% in the assay with K-562 leukemia; 93.6% in the assay with MALME-3M melanoma; 110% in the assay with MDA-MB-231 breast; 131% with RXF 393 renal; 115% in the assay with SF-268 CNS. Moreover, the growth in the assay on SF-295 CNS was 104%; with SF-539 CNS it was 103%; in the assay on UACC-257 melanoma, 124%; in the assay on M14 melanoma, 109%; in the assay with HCT-15 colon, 103%; in the assay with HT29 colon, 99.7%. For the same compound, the growth with SNB-75 CNS was 83.2%; in the assay with U251 CNS it was 103%; in the assay with PC-3 prostate, 106%; in the assay on SK-MEL-5 melanoma, 107%; in the assay on UACC-62 melanoma, 88.5%; with LOX IMVI melanoma, 102%. Moreover, the growth with SK-MEL-28 melanoma was 141%.
On to `c1ccc(CSc2ncnc3nc[nH]c23)nc1`, for which the growth in the assay with DU-145 prostate is 113%; in the assay with K-562 leukemia, 96.7%; with MALME-3M melanoma it was 103%; in the assay on MDA-MB-231 breast it was 97.6%; in the assay with RXF 393 renal, 119%; with SF-268 CNS, 109%. Also, the growth with SF-295 CNS is 104%; with SF-539 CNS, 99.5%; in the assay with UACC-257 melanoma it was 120%; in the assay with M14 melanoma, 101%; with HCT-15 colon, 103%; in the assay on HT29 colon, 112%. Moreover, the growth was 97.2% in the assay on SNB-75 CNS; 113% in the assay on U251 CNS; 112% in the assay on PC-3 prostate; 100% with SK-MEL-5 melanoma; 88.4% with UACC-62 melanoma; 106% with LOX IMVI melanoma. The growth in the assay with SK-MEL-28 melanoma was 128%.
Consider `CCN(CC)CC(O)CNc1c2ccc([N+](=O)[O-])cc2nc2cc(OC)c(OC)cc12` (configuration not stated), for which the growth with DU-145 prostate is -29.9% (active); in the assay on K-562 leukemia it was 3.2% (active); with MALME-3M melanoma it was -82% (active); with MDA-MB-231 breast it was -71.9% (active); with RXF 393 renal, -43.4% (active); in the assay on SF-268 CNS it was -35.2% (active). Besides, the growth was -8.54% (active) with SF-295 CNS; -35.7% (active) with SF-539 CNS; -33.5% (active) with UACC-257 melanoma; -56.7% (active) in the assay on M14 melanoma; 11.9% with HCT-15 colon; -48.7% (active) with HT29 colon. For the same compound, the growth was -94.6% (active) with SNB-75 CNS; -16.2% (active) in the assay on U251 CNS; -53.4% (active) in the assay with PC-3 prostate; -78.3% (active) with SK-MEL-5 melanoma; -77.6% (active) in the assay on UACC-62 melanoma; -40.2% (active) with LOX IMVI melanoma. Also, in the assay with SK-MEL-28 melanoma, the growth is -11.9% (active).
`COc1ccc(CCN2CC=Cn3c2nc2ccccc2c3=O)cc1`: the growth is 7.97% (active) in the assay on DU-145 prostate; 10.8% in the assay on K-562 leukemia; 63.2% with MALME-3M melanoma; 18.8% in the assay with MDA-MB-231 breast; 36.7% in the assay with RXF 393 renal; 35.7% with SF-268 CNS. The growth was 17.2% in the assay on SF-295 CNS; -34.1% (active) in the assay with SF-539 CNS; 80.3% with UACC-257 melanoma; 16.4% in the assay on M14 melanoma; 15.9% with HCT-15 colon; 12.9% with HT29 colon. Further, the growth in the assay with SNB-75 CNS was 37.1%; with U251 CNS, 27.6%; in the assay with PC-3 prostate it was 34.1%; with SK-MEL-5 melanoma, -13.8% (active); in the assay with UACC-62 melanoma, 31.8%; with LOX IMVI melanoma, 14.1%. In the assay on SK-MEL-28 melanoma, the growth is 78.7%.
Turning to `CN(CC(=O)N(Cc1ccc(C2CCCCC2)cc1)c1ccc(C(=O)NO)cc1)S(=O)(=O)c1c(F)c(F)c(F)c(F)c1F`, the growth was 78.3% in the assay with DU-145 prostate; 20.6% in the assay on K-562 leukemia; 86.4% in the assay on MALME-3M melanoma; 40.3% in the assay with MDA-MB-231 breast; 71.2% in the assay on RXF 393 renal; 87% in the assay on SF-268 CNS. Besides, the growth in the assay with SF-295 CNS is 108%; in the assay on SF-539 CNS, 92.7%; in the assay on UACC-257 melanoma it was 102%; in the assay with M14 melanoma, 67.9%; with HCT-15 colon, -35.4% (active); with HT29 colon it was 0.552% (active). Further, the growth was 84.5% in the assay on SNB-75 CNS; 48.8% in the assay with U251 CNS; 88.1% with PC-3 prostate; 99.6% with SK-MEL-5 melanoma; 94.5% with UACC-62 melanoma; -8.7% (active) with LOX IMVI melanoma. Moreover, in the assay on SK-MEL-28 melanoma, the growth is 86.8%.
In the case of `COc1ccc(Cl)cc1Nc1nc(C(F)(F)F)ccc1C(=O)N/N=C/c1cccnc1`, the growth in the assay with DU-145 prostate is 53.7%; with K-562 leukemia it was 36.1%; in the assay with MALME-3M melanoma it was 42.6%; in the assay with MDA-MB-231 breast, 49.3%; in the assay on RXF 393 renal, 60.9%; in the assay with SF-268 CNS, 48.9%. In addition, the growth in the assay with SF-295 CNS was 81.6%; in the assay on SF-539 CNS, 45.9%; in the assay on UACC-257 melanoma, 72.7%; in the assay with M14 melanoma it was 52.9%; in the assay with HCT-15 colon, 29.1%; in the assay with HT29 colon it was 49.6%. Besides, the growth in the assay on SNB-75 CNS was 67.1%; in the assay with U251 CNS it was 40.4%; in the assay on PC-3 prostate, 43.7%; with SK-MEL-5 melanoma, 22.2%; in the assay with UACC-62 melanoma, 50.9%; with LOX IMVI melanoma, 36.3%. For the same compound, the growth with SK-MEL-28 melanoma is 59.9%.

For the origin of these results see PubChem BioAssay (NCI).
